Compound activity deposited in PubChem BioAssay by Buhrlage Lab, Dana-Farber Cancer Institute and Novartis Institutes for BioMedical Research (Cambridge, Mass).
USP17 inh – inhibitors of human USP17 deubiquitinase; A8MUK1; purified USP17, Ub-rhodamine cleavage fluorescence, 3 h; inhibition, % at 50 µM; 47,000 compounds, 6.5% hits; AID 1645855
USP30 block – inhibitors of human USP30 deubiquitinase | purified USP30, Ub-rhodamine cleavage fluorescence | inhibition, % at 25 µM | Q70CQ3 | AID 1645860 | 47,000 compounds, 5.3% hits
USP10 inh – blocks human USP10 ubiquitin-rhodamine cleavage | purified USP10, Ub-rhodamine fluorescence, 60 min | inhibition, % at 20 µM | 47,000 compounds, 1.1% hits | AID 1645856
Target sequence (Q14694 whole entry, looked up): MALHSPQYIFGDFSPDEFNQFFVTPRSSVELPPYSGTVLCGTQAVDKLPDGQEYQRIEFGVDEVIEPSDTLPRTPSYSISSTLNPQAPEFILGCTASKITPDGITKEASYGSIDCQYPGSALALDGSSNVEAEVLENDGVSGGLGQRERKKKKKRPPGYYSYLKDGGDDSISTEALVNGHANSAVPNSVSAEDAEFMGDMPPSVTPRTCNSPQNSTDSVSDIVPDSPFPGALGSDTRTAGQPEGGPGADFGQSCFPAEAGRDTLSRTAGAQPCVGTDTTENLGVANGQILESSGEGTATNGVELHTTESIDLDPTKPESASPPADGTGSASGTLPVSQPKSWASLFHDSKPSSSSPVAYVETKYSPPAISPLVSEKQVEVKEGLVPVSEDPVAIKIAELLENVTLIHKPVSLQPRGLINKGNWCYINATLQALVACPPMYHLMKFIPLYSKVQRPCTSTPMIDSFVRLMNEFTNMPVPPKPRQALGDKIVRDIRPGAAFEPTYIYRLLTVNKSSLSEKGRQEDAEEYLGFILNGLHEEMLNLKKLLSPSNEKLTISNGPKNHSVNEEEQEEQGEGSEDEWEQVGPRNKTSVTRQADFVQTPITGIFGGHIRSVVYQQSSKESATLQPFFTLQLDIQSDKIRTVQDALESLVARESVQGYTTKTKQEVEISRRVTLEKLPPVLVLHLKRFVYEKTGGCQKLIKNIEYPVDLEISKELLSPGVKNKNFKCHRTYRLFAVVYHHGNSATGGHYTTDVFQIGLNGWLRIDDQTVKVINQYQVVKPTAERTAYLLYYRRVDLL
USP8 block – inhibitors of human USP8 deubiquitinase; P40818; purified USP8, Ub-rhodamine cleavage fluorescence, 30 min; inhibition, % at 20 µM; 47,000 compounds, 4.2% hits; AID 1645853
USP28 inh – inhibitors of human USP28 deubiquitinase | Q96RU2 | inhibition, % at 25 µM | 47,000 compounds, 3% hits | purified USP28, Ub-rhodamine cleavage fluorescence, 30 min
Large screens that a line does not name were inactive. An excerpt weighted towards active compounds, which were near 14% of everything screened. Cut-off read from the data, not from the text of the source: active = inhibition above about 30%; inactive = the rest.

CC(=O)c1sc(NC(=O)c2cccc(S(=O)(=O)Nc3ccccc3F)c2)nc1-c1ccccc1	USP17 inh 31.7
Cc1nn(-c2nc3ccccc3[nH]2)c2c1C(c1ccccc1Cl)CC(=O)N2 (centres undefined)	USP8 block 51
CCn1c(=N)n(CCOc2ccc(F)cc2)c2ccccc21	USP30 block 39, USP28 inh 97
Cc1ccc(-c2n[nH]c3c2C(c2ccccc2F)N(c2ccccc2)C3=O)cc1 (centres undefined)	USP17 inh 69, USP30 block 55, USP8 block 71
O=C(Nc1ccccc1N1CCOCC1)C1CCCCN1S(=O)(=O)c1ccccc1 (centres undefined)	none
O=C(Nc1ccccc1)Nc1cc(C(F)(F)F)ccc1N1CCOCC1	none
CN(Cc1ccccc1)C(=O)Cn1c(=O)[nH]c2c(-c3ccccc3F)c[nH]c2c1=O	none
COc1ccc(NC(=O)c2nc(C3CCC3)oc2C)cc1Cl	none
O=C(Nc1ccc(F)cc1F)c1cccc(S(=O)(=O)N2CCCCC2)c1	none
O=C(NCc1ccncc1)c1nc(-c2ccncc2)no1	none
O=C(NC1(O)C(=O)c2ccccc2C1=O)c1ccc(-c2csnn2)cc1	USP17 inh 85, USP30 block 32, USP8 block 93
Cc1ccc(C(=O)Nc2c(C(=O)N3CCN(c4ccccc4)CC3)[nH]c3ccccc23)cc1	USP17 inh 34
CC(=O)c1cccc(NC(=O)c2ccc(-c3csc(C)n3)cc2)c1	USP17 inh 53
CCN1CCN(CC(=O)NCCc2ccc(OC)c(OC)c2)CC1	none
CCc1nnc2ccc(-c3noc(-c4ccc5c(c4)OCO5)n3)cn12	none (no result: USP17 inh)
COc1cc(NC(=O)C(C)n2c(=O)cc(-c3ccccc3)c3c(C)nn(C)c32)cc(OC)c1 (centres undefined)	none
O=C(CCCn1c(=O)c2sccc2n(CC(=O)NCCC2=CCCCC2)c1=O)NCc1ccc2c(c1)OCO2	USP17 inh 50, USP28 inh 32
c1ccc(-c2nn3c(-c4ccco4)nnc3c3ccccc23)cc1	none
CCc1nc(N2CCCC2=O)sc1C(=O)Nc1cccc(C(C)=O)c1	USP28 inh 52
Nc1c(Cl)cccc1-c1c[nH]cc1Cl	none
COc1cccc(C(=O)Nc2cc(N3CCCS3(=O)=O)ccc2OC)c1	none
CCn1ncc(-c2cc(C(=O)Nc3ccc4c(c3)cc(C)n4CCOC)no2)c1C	none
COc1cccc(CNC(=O)c2ccc(Cn3cncn3)cc2)c1	none
Fc1ccccc1-c1nnc(SCc2ccccc2)n1Cc1ccccc1	USP17 inh 48, USP30 block 56, USP28 inh 64
CCCCCC1CC2=C(C(=O)OC2=O)C(O)C(O)(CCCC)CC2=C1C(=O)OC2=O (centres undefined)	none
CC(C)n1cnc2c1C(C(=O)N1CCCN(C)CC1)N(Cc1cccnc1)CC2 (centres undefined)	none
CC(=O)c1sc(NS(=O)(=O)c2ccc(C)cc2)nc1-c1ccccc1	none
COc1ccc(CNc2nc3c(c(=O)n2C)CN(C(=O)NC(C)(C)C)CC3)cc1	none
Cc1nc2cc(-c3nccn3C)[nH]n2c(=O)c1Cl	none
O=C(Cn1c(=O)c2c(ncn2C2CCCC2)n(Cc2ccccc2)c1=O)NCc1ccccc1Cl	none
CCOc1ccc(Oc2ccc(S(=O)(=O)N3CCOCC3)cc2NC(=O)COc2ccccc2OC)cc1	none
O=C(c1noc2ccc(S(=O)(=O)Nc3ccccc3F)cc12)N1CCOCC1	none
N#Cc1cccnc1N1CCC(C2CCCCCN2C(=O)c2ccccc2)CC1 (centres undefined)	none
Cn1c(CCN2CCOCC2)nc2cc(NC(=O)C3CCCCC3)ccc21	none
COc1ccc(S(=O)(=O)N2CCN(c3ccnc4cc(Cl)ccc34)CC2)cc1	USP30 block 33
Cc1ccc(Nc2nc3c(S(=O)(=O)c4ccc(C(C)C)cc4)nnn3c3ccccc23)cc1	none
Cc1ccc(C(=O)Nc2ncnc3oc(-c4ccccc4)c(-c4ccccc4)c23)cc1	USP8 block 61
COc1ccccc1CNC(=O)CCCCn1c(=O)c2ccccc2n(Cc2ccc(C)cc2)c1=O	USP17 inh 38, USP10 inh 35
O=S(=O)(NC1CCCc2ccccc21)c1ccc(F)cc1 (centres undefined)	USP30 block 34
CCCCCCCCCCCC[C@@]1(C(=O)O)OC(=O)[C@@H](O)[C@@]1(O)C(=O)O	USP30 block 41
O=C(NCc1ccccc1Cl)C1=Cc2ccccc2OC1	none
Nc1ncc2c(n1)CCN(c1ncc(C(F)(F)F)cc1Cl)C2	none
O=C(NCCSc1ccc(Br)cc1)c1ccc(F)cc1	none
Cc1ccc(NC(=O)c2c(O)c3cnn(C)c3[nH]c2=O)cc1C	USP8 block 85
CCc1ccc2nc(NC(=O)c3ccc(=O)[nH]c3)sc2c1	USP17 inh 33
Cc1cc(C(=O)N2CCN(C3CCN(Cc4cc5ccccc5o4)CC3)C(=O)C2)nn1C	none
CCOC(=O)[C@@H]1[C@H](c2ccccc2)[C@@H](N)[C@H]2CCCCN21	none
CC(C)NC(=O)N1CC[C@H]2[C@H]1CCN2c1ncccn1	none
COc1ccc(C2NC3=NCN(C(C)C)CN3c3nc4ccccc4n32)cc1 (centres undefined)	USP30 block 33.2
CS(=O)(=O)Nc1ccc2c(c1)nc1n2CCN(C2CCCC2)C1	none
Cc1cc(C)c(NC(=O)Cn2c(=O)n(CCC(=O)NCc3ccc4c(c3)OCO4)c(=O)c3sccc32)c(C)c1	USP17 inh 75, USP10 inh 57, USP28 inh 49
Cc1cc(C)c(C#N)c(SCC(=O)Nc2nsc(-c3ccc(C(C)(C)C)cc3)n2)n1	none
CC(=O)c1cccc(NC(=O)c2sc(-c3ccccc3)nc2C)c1	USP28 inh 33
CN1CCC2(CCC1=O)CNC(=O)c1ccccc1O2 (centres undefined)	none
O=C(CSc1nnc(Cn2cnc3ccccc32)o1)Nc1ccc([N+](=O)[O-])cc1	USP17 inh 63
Cc1nc(-c2ccccc2)sc1C(=O)Nc1ccc2cc[nH]c2c1	none
c1cc(N2CCOCC2)ccc1-c1csc(-c2ccc3c(c2)OCCO3)n1	USP17 inh 40
Cn1c2ccccc2c(=O)c2c(=O)n(-c3ccccc3)c(-c3ccc(F)cc3)nc21	USP17 inh 43
O=C(COC(=O)c1ccc2c(=O)n3c(nc2c1)CCCCC3)NCC1CCCCC1	USP17 inh 55, USP30 block 65, USP28 inh 41
O=C(NCc1ccccc1)C(c1ccc(F)cc1)N(C(=O)CCN1CCc2ccccc21)c1ccc2c(c1)OCO2 (centres undefined)	USP8 block 39.8
C=Cn1ncc(CN2CCC3(CC2)Nc2ccccc2C2=NCCN23)c1C	none
Cc1ccc(C)c(NC(=O)CSc2nnc(-c3ccccn3)n2Cc2ccco2)c1	USP17 inh 39, USP30 block 62
CCCN1CCN(C(=O)c2cc(NC(=O)C(C)C)cc3nc(C)ccc23)CC1	none
CNc1cncc(C2CCN(C(=O)c3ccn(C)n3)CC2)n1	none
COc1ccc(OC)c2c(C)cc(N3CCN(S(=O)(=O)c4ccc5c(c4)CCCN5S(C)(=O)=O)CC3)nc12	USP17 inh 98, USP30 block 38, USP28 inh 44
COc1ccc(N2CCCS2(=O)=O)cc1NC(=O)c1ccccc1OC	USP28 inh 35
